Screening data deposited in PubChem BioAssay by National Center for Advancing Translational Sciences (NCATS).
This is a sample that favours compounds with a hit; in the whole collection about 10% have one here.
ELG1 repair inh: qHTS screen for small molecules that inhibit ELG1-dependent DNA repair in human embryonic kidney (HEK293T) cells expressing luciferase-tagged ELG1; 330,000 compounds, 2.3% hits; HEK293T ELG1-luciferase reporter, luminescence, 16 h; DNA damage induced by 5-fluorouridine; Potency, µM (highest dose often 46.1 µM), without a hit: at the top dose activity change, negative = inhibition, most hits filed as inhibitors; AID 504467, 2011; also: % is scaled to controls: 0 for no effect and ±100 for the full control effect; nearly all actives have a fitted effect of over 55% in size
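Overnight (16 hr) co-exposure of 2,000 cells/well to 5-fluorouridine and compound at 37 °C preceded detection. Luciferase was quantified via ONE-Glo luminescence; loss of signal denotes inhibition.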
MCF10A rereplic: A quantitative high throughput screen for small molecules that induce DNA re-replication in MCF 10a normal breast cells; MCF 10A DNA re-replication, Hoechst nuclear intensity, 48 h; 350,000 compounds, 2.9% hits; Potency, µM (highest dose often 46.1 µM), for inactives: at the top dose activity, positive = re-replication, most hits filed as activators; also: % of control where 0% means no effect; nearly all actives have a fitted effect of over 50% in size
SW480 rerep: A quantitative high throughput screen for small molecules that induce DNA re-replication in SW480 colon adenocarcinoma cells. SW480 DNA re-replication, Hoechst DNA content imaging, 48 h. Potency, µM (doses to about 46.1 µM), for inactives: at the highest dose re-replication activation, hits mostly activators. 340,000 compounds, 1.8% hits. AID 624297, 2012; also: % of control where 0% means no effect; nearly all actives have a fitted effect of over 55% in size
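Image-based DNA-content assay: after two days of treatment, nuclei were labelled with the DNA dye Hoechst and imaged, and hits were compounds raising the count of nuclei showing high fluorescence intensity.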
Gal4-VP16 FLuc: VP16 counterscreen qHTS for inhibitors of ROR gamma transcriptional activity; Drosophila S2 Gal4-VP16 UAS-luciferase, luminescence, 20 h; Potency, µM (series often up to 53.6 µM), without a hit: at the highest dose activity, negative = inhibition, usual class: inhibitors; 310,000 compounds, 3.5% hits; AID 2546, 2010;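 also: Gal4-VP16 expression switched on by copper sulfate through the metallothionein promoter; % is scaled to controls: 0 for no effect and ±100 for the full control effect; nearly all actives have a fitted effect of over 50% in size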
RORg inh: qHTS for inhibitors of ROR gamma transcriptional activity | Nuclear receptor ROR-gamma (Mus musculus), P51450 | Drosophila S2 Gal4-RORgamma UAS-luciferase reporter, 20 h | Potency, µM (top dose mostly 53.6 µM), for the others: at the highest dose activity change, negative = inhibition, usual class: inhibitors | 310,000 compounds, 5.4% hits; also: % is scaled to controls: 0 for no effect and ±100 for the full control effect; nearly all actives have a fitted effect of over 60% in size
Target sequence (P51450 whole entry, looked up, the tested form may be a part): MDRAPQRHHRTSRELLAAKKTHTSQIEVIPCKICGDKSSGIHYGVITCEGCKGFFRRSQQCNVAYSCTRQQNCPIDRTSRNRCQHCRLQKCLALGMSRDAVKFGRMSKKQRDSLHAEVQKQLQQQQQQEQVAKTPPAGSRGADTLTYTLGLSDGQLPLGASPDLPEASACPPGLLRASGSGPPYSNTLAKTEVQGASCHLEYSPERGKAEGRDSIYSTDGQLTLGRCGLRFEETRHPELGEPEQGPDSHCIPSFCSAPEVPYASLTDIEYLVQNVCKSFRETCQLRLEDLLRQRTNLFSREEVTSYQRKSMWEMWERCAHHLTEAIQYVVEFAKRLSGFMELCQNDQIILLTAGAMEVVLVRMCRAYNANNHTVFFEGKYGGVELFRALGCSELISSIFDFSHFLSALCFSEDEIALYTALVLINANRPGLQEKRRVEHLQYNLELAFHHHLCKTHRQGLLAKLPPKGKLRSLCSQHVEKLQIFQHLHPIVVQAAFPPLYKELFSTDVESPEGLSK
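Using a luciferase readout, inhibitors were identified by reduced reporter activity in Drosophila cells coexpressing a copper-inducible Gal4–ROR gamma fusion and UAS-driven Photinus luciferase, incubated 20 hr after 700 uM copper sulfate.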
ELG1 FLuc counter: qHTS screen for small molecules that inhibit ELG1-dependent DNA repair: Hit Confirmation in Cell-Based Luciferin Assay. shares compounds with ELG1 repair inh. cell-free firefly luciferase luminescence counter-screen, ViewLux. Potency, µM (doses to about 46.1 µM), for the others: at the highest dose activity change, negative = inhibition, hits mostly inhibitors. 350 compounds, 3% hits. AID 624247, 2012; also: % is scaled to controls: 0 for no effect and ±100 for the full control effect
ELG1-Luc inh: HTS assay for small molecules that inhibit ELG1-dependent DNA repair in human embryonic kidney (HEK293T) cells expressing luciferase-tagged ELG1: Hit Confirmation. 670 compounds, 68% hits. AID 624248, 2012. HEK293T ELG1-luciferase levels, luminescence; cells co-treated with 5-fluorouridine. shares compounds with ELG1 repair inh. Potency, µM (titrated, usually from 46.1 µM), without a hit: top-dose activity change, negative = inhibition, usual class: inhibitors; also: % is scaled to controls: 0 for no effect and ±100 for the full control effect; nearly all actives have a fitted effect of over 55% in size
ELG1-Luc MMS: confirmation of human ELG1 repair inhibitors, MMS stimulated; shares compounds with ELG1 repair inh; HEK293T luciferase-tagged ELG1 level, MMS stimulated; Potency, µM (highest dose often 46.1 µM), inactives show at the highest dose activity change, negative = inhibition, actives largely listed as inhibitors; 670 compounds, 53% hits; also: % is scaled to controls: 0 for no effect and ±100 for the full control effect; nearly all actives have a fitted effect of over 60% in size
ELG1 5-FU: qHTS screen for small molecules that inhibit ELG1-dependent DNA repair: Hit Confirmation with 5FU Viability; shares compounds with ELG1 repair inh; cell viability with 5-FU, ELG1-dependent repair; Potency, µM (highest dose often 46.1 µM), for the others: at the highest dose activity change, negative = viability loss, most hits filed as cytotoxic; 670 tested, under 10 active;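 also: ELG1-luc HEK293T cells cotreated with 5-fluorouridine at 10 µM final; viability measured 16 h after compound addition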
ELG1 MMS viab: qHTS screen for small molecules that inhibit ELG1-dependent DNA repair: Hit Confirmation with MMS Viability | AID 624251, 2012 | shares compounds with ELG1 repair inh | Potency, µM (doses to about 46.1 µM), for inactives: top-dose activity change, negative = viability loss, actives largely listed as cytotoxic | 670 compounds, 33% hits | Cell viability with MMS, ELG1-dependent DNA repair;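 also: ELG1-luc HEK293T cells co-treated with 10 µM MMS; viability read 16 h after compound addition; % is scaled to controls: 0 for no effect and ±100 for the full control effect; nearly all actives have a fitted effect of over 60% in size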
ELG1 unstim viab: qHTS screen for small molecules that inhibit ELG1-dependent DNA repair: Hit Confirmation with Unstimulated Viability Assay. shares compounds with ELG1 repair inh. cell viability counter-screen, unstimulated, luminescence. Potency, µM (series often up to 45.9 µM), without a hit: top-dose activity change, negative = loss of viability, usual class: cytotoxic. 900 compounds, 8% hits. AID 624252, 2012;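 also: compound exposure lasted 16 hours before reading; % is scaled to controls: 0 for no effect and ±100 for the full control effect; nearly all actives have a fitted effect of over 55% in size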
FLuc biochem: qHTS screen for small molecules that inhibit ELG1-dependent DNA repair: Hit Confirmation in Biochemical Luciferin Assay. 350 compounds, 10% hits. AID 624253, 2012. purified firefly luciferase, luminescence counter-screen. shares compounds with ELG1 repair inh. Potency, µM (top dose mostly 57.5 µM), for the others: at the highest dose activity, negative = inhibition, actives largely listed as inhibitors; also: % is scaled to controls: 0 for no effect and ±100 for the full control effect
Starred values were filed as active, the others as inactive; ? = inconclusive; · = not tested or not shown; [ ] = remark or other dose. Calls follow the shape of the dose curve; as a rule, active = well fitted curve in the direction sought with a large enough effect; inconclusive = small, poorly fitted or top-dose-only effect, or another doubt; inactive = no such curve, though single readings can be large; an effect the other way counts as inactive or inconclusive. Potency is read from the fitted curve at half-maximal effect.

SMILES | ELG1 repair inh | MCF10A rereplic | SW480 rerep | Gal4-VP16 FLuc | RORg inh | others
CC(NC(=O)C1CCCC1)C1CC2CCC1C2 (configuration not stated) | 4.1µM* | -7% | -1% | -16% | 15% | ELG1-Luc inh=20%;ELG1-Luc MMS=?;ELG1 5-FU=4%;ELG1 MMS viab=-5%;ELG1 unstim viab=9%
Cc1nc2sc3c(NCc4ccco4)ncnc3c2c2c1COC(C)(C)C2 | 2.6µM* | ? | ? | -16% | -10% | ELG1 FLuc counter=-7%;ELG1-Luc inh=3.5µM*;ELG1-Luc MMS=22µM*;ELG1 5-FU=?;ELG1 MMS viab=-11%;ELG1 unstim viab=?;FLuc biochem=-4%
CCC(C)NC(=O)[C@H](CSCc1ccccc1)N1Cc2ccccc2C1=O (some centres not stated) | -1% | ? | 0% | 1% | -26%
Cc1csc2ncnc(NCCc3ccccn3)c12 | 1.5µM* | -1% | ? | 10µM* | -6% | ELG1-Luc inh=?;ELG1-Luc MMS=1.6µM*;ELG1 5-FU=-3%;ELG1 MMS viab=2.2µM*;ELG1 unstim viab=?
OC(CNc1nc(-c2cccnc2)nc2ccccc12)c1ccccc1 (configuration not stated) | 12µM* | 21% | ? | 6% | 16% | ELG1 FLuc counter=-9%;ELG1-Luc inh=11µM*;ELG1-Luc MMS=22µM*;ELG1 5-FU=0%;ELG1 MMS viab=?;ELG1 unstim viab=?;FLuc biochem=-14%
CCc1c2c(nc3ccc(OC)cc13)OC(C)C2 (configuration not stated) | · | · | · | 8% | -4%
COc1cc2c(C#CCCO)c(-c3ccsc3)oc(=O)c2cc1OC | ? | 25% | -7% | · | · | ELG1 FLuc counter=5%;ELG1-Luc inh=6.3µM*;ELG1-Luc MMS=7.9µM*;ELG1 5-FU=-3%;ELG1 MMS viab=-8%;ELG1 unstim viab=?;FLuc biochem=1%
CCOC(=O)c1c(NC(=O)C[n+]2ccc(N(C)C)cc2)sc(C)c1C | 4.1µM* | 4% | -25% | 1% | 5% | ELG1-Luc inh=0%;ELG1-Luc MMS=19%;ELG1 5-FU=-3%;ELG1 MMS viab=-8%;ELG1 unstim viab=?
Cc1cccc(NC(=O)c2ccc(C(=O)c3ccccc3)o2)c1 | ? | 6% | 4% | ? | -32%
O=C(CSc1nnc(-c2ccc(O)cc2)o1)Nc1ccccc1Br | ? | -6% | -13% | 1% | -22% | ELG1 unstim viab=-2%
COc1ccc(NC(=S)N(CCc2c(C)[nH]c3ccc(C)cc23)Cc2cccnc2)cc1 | ? | 0% | 3% | 2% | ?
CCOC(=O)c1ccc(NC(=O)CCc2nc(-c3ccc(Cl)cc3)no2)cc1 | ? | ? | ? | -5% | 28%
CN(CC(=O)Nc1ccccc1Cl)CC(=O)Nc1sc2c(c1C(N)=O)CCC2 | 4.6µM* | 3.3µM* | ? | · | · | ELG1-Luc inh=16µM*;ELG1-Luc MMS=?;ELG1 5-FU=10%;ELG1 MMS viab=-5%;ELG1 unstim viab=?
COc1ccc(/C=C/N(CCc2ccc(OC)c(OC)c2)C(C)=O)cc1 | · | · | · | -2%[10 µM] | 5%[10 µM]
O=C(NC1CCCCCCC1)c1cc(COc2ccc3ncccc3c2)on1 | 1.6µM* | 1% | 11% | 4µM* | ? | ELG1 FLuc counter=-12%;ELG1-Luc inh=18µM*;ELG1-Luc MMS=1.1µM*;ELG1 5-FU=-3%;ELG1 MMS viab=1.4µM*;ELG1 unstim viab=?;FLuc biochem=?
c1ccc2c(c1)CCN(c1nc(CN3CCOCC3)nc3sc4c(c13)CCCC4)C2 | 10µM* | ? | -4% | ? | 11µM* | ELG1 FLuc counter=-11%;ELG1-Luc inh=10µM*;ELG1-Luc MMS=?;ELG1 5-FU=?;ELG1 MMS viab=-19%;ELG1 unstim viab=-20%;FLuc biochem=-2%
CC1CCCCN1C(=O)COc1ccccc1F (configuration not stated) | 21% | 1% | 5% | -2% | 4%
CCc1ccccc1Cn1c(=O)oc2cccnc21 | 3% | -1% | -8% | -6% | 8%
O=C1c2ccccc2N2C(=O)c3ccccc3[C@H]2N1c1ccccc1 | ? | ? | -1% | -9% | 3% | ELG1 FLuc counter=-9%;ELG1-Luc inh=20µM*;ELG1-Luc MMS=?;ELG1 5-FU=3%;ELG1 MMS viab=-17%;ELG1 unstim viab=-12%;FLuc biochem=-1%
COc1ccc(Cn2c(=O)[nH]c3cc(OC)c(OC)cc3c2=O)cc1 | 3% | 9% | -6% | -4% | 0%
COc1ccc2cc3c(N)nn(C(=O)c4ccccc4Cl)c3nc2c1 | 0.65µM* | 23% | 4.1µM* | -10% | 6% | ELG1 FLuc counter=?;ELG1-Luc inh=0.79µM*;ELG1-Luc MMS=4µM*;ELG1 5-FU=7%;ELG1 MMS viab=-1%;ELG1 unstim viab=?;FLuc biochem=-9%
CC(=O)NC(=S)Nc1ccccc1F | ? | 4% | -28% | ? | ?
CCN(CC)S(=O)(=O)c1ccc(N2CCOCC2)c(NC(=S)NC(=O)c2ccco2)c1 | 16µM* | ? | 0% | -16% | ?
Cc1ccc(S(=O)(=O)Nc2cc3c4c(c2)CCN4C(=O)CC3)cc1 | ? | ? | 3% | · | · | ELG1 FLuc counter=34%;ELG1 unstim viab=0%;FLuc biochem=2%
Cn1c(SCC(=O)Nc2ccc3[nH]c(=O)[nH]c3c2)nnc1-c1ccc(F)cc1 | -6% | 4% | -1% | -4% | 0%
Cc1ccc(/C=N/NC(=O)c2cccnc2)o1 | -22% | -4% | 2% | -10% | -27%
CCN1CCN(c2ccc(Nc3ccnc4ccccc34)cc2)CC1 | 4.6µM* | ? | 15µM* | · | · | ELG1-Luc inh=?;ELG1-Luc MMS=18µM*;ELG1 5-FU=-8%;ELG1 MMS viab=?;ELG1 unstim viab=-13%
COc1ccc(-c2nc3ccccc3nc2-c2ccc(OC)cc2)cc1 | -12% | ? | ? | -6% | 28%
